Compound activity: PubChem BioAssay, National Center for Advancing Translational Sciences (NCATS)
SNCA expr inh: SNCA gene expression inhibition | HEK-293 SNCA-luciferase knock-in, luminescence, 24 h | Potency, µM (titrated, usually from 57.2 µM), without a hit: top-dose activity change, negative = inhibition, usual class: inhibitors | 140,000 compounds, 0.17% hits | AID 1671194;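 note: potency is the fitted concentration of half-maximal effect; plate controls were DMSO cells for no effect and cell-free wells for full effect; nearly all actives have a fitted effect of over 45% in size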
IP6K1 inh: blocks human inositol hexakisphosphate kinase 1; activity change, % (series mostly up to about 58 µM); 140,000 compounds, 0.81% hits; AID 1645851; IP6K1 kinase, ADP-Glo luminescence, 2 h; stronger effect = lower value; Q92551; in the data active = activity change below about -25%
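ADP-Glo luminescence measures ADP made by human IP6K1 during a 2 h RT reaction with ATP/IP6 (mix at 1.3 mM/130 uM); top library doses 57.5 and 19.1 uM final.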
GPT2 inh: blocks human glutamate pyruvate transaminase 2 | Potency, µM (titrated, usually from 57.7 µM), inactives show at the highest dose activity change, negative = inhibition, most hits filed as inhibitors | 100,000 compounds, 0.25% hits | Q8TD30 | Recombinant GPT2, coupled pyruvate oxidase/HRP Amplex Red fluorescence; note: potency is the fitted concentration of half-maximal effect; nearly all actives have a fitted effect of over 60% in size
Target sequence (Q8TD30 whole entry, looked up): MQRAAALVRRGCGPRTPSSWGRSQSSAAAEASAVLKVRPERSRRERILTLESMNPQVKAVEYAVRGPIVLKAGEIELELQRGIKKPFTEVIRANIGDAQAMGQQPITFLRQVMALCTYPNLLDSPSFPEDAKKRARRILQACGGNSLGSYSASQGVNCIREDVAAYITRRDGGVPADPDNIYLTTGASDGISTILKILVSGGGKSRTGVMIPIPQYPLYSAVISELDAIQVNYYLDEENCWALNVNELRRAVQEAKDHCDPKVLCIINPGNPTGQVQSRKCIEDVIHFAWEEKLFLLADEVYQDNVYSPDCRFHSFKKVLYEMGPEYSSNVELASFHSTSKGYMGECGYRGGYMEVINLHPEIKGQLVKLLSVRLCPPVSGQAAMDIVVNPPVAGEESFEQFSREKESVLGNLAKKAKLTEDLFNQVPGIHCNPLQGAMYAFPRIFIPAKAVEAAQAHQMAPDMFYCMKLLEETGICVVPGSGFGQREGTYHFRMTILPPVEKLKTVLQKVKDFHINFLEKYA
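Fluorescence of coupled pyruvate oxidase/HRP/Amplex Red system (50uM Amplex, 30 min, dark) reports pyruvate formed by GPT2. Enzyme reaction: 10ng/uL GPT2, 2mM L-alanine, 250uM a-KG, 30 min room temperature, pH 7.5; 50uM AOA control.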
SNCA viab count: reduces viability of HEK-293 SNCA reporter cells; Potency, µM (highest dose often 57.1 µM), for inactives: at the top dose activity change, negative = cytotoxicity, hits mostly cytotoxic; HEK-293-SNCA-luc viability, GF-AFC fluorescence, 24 h; 150,000 compounds, 0.12% hits;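 note: potency is the fitted concentration of half-maximal effect; 0% = DMSO-treated cells and -100% = medium-only wells without cells; nearly all actives have a fitted effect of over 30% in size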
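Cytotoxicity counterscreen: after 24 h compound treatment of genome-edited SNCA-luciferase HEK-293 cells, live-cell protease substrate GF-AFC read by fluorescence after 30 min; activity scaled between DMSO (0%) and medium-only (-100%), curves Hill-fitted.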
IP6K1 inh cnf: confirmation of human IP6K1 inhibitors; shares compounds with IP6K1 inh; recombinant IP6K1 kinase, ADP-Glo luminescence, 2 h; Potency, µM (doses to about 49 µM), for the others: at the top dose activity change, negative = inhibition, usual class: inhibitors; 1,200 compounds, 13% hits; AID 1645852; note: potency is the fitted concentration of half-maximal effect; nearly all actives have a fitted effect of over 65% in size
* hit, by the source's call; i = inactive; ? = inconclusive; . = no result shown; ! = not confirmed by another sample; [ ] = another dose, or the depositor's remark. Rows were chosen to be rich in hits. Some 1% of all compounds tested hit in one or more screens of this group. Unless noted, calls come from the whole dose curve; as a rule, active = well fitted curve in the direction sought with a large enough effect; inconclusive = small, poorly fitted or top-dose-only effect, or another doubt; inactive = no such curve, though single readings can be large; an effect the other way counts as inactive or inconclusive. Unless noted, % is set by controls: 0 for no effect and ±100 for the full control effect.

SMILES | SNCA expr inh | IP6K1 inh | GPT2 inh | SNCA viab count | IP6K1 inh cnf
CCN(C(=O)C(NS(=O)(=O)c1cccc2nsnc12)c1ccccc1)c1ccccc1 (configuration not stated) | -18% | -28* | . | 4% | -12%
CCCCn1c(=O)c(C(=O)NCc2ccc(F)cc2)nc2cccnc21 | -4% | 10 | i | -2% | .
O=C(NC1CCCC1)N1CCN(c2nccc(Nc3ccccc3F)n2)CC1 | ? | 2 | i | -18% | .
Cn1ncc2c(C(=O)N3CCOCC3)cc(-c3cccc(C(F)(F)F)c3)nc21 | -12% | 15 | ? | 5% | .
COc1cccc(-c2cnc3[nH]cc(CC(N)=O)c3c2)c1 | 0%[87.6 µM] | -44* | i | 4%[87.6 µM] | ?
CC[C@@H]1C(=O)N(C)c2cnc(Nc3ccc(C(=O)NC4CCN(C)CC4)cc3OC)nc2N1C1CCCC1 | -4% | . | i | ? | 18%
COc1ccc(NC(=O)c2ccc3c(SCC(=O)O)c4c(nc3c2)CCCC4)c(OC)c1 | -20% | -26* | . | -5% | 6%
NC(=O)c1ccc([N+](=O)[O-])cc1Cl | -8%[25.6 µM] | 34 | 3% | 2%[23.9 µM] | .
CCOC(=O)[C@H]1C[C@]2(CCCCNC2=O)N(C(=O)/C=C/c2ccccc2)[C@H]1c1ccco1 | . | 7 | . | . | .
O=C(Nc1ccccc1C(F)(F)F)n1ncc2cc(Cl)ccc21 | 12% | -8 | . | -2% | .
COC(=O)CSc1nc2c(cnn2-c2ccc(F)cc2)c(=O)[nH]1 | 5% | -32* | . | -6% | ?
COc1ccc(Nc2cc3c(cn2)NCCN(Cc2ccccc2)C3)cn1 | ? | -25* | ? | -3%[87.6 µM] | -18%
O=C(Nc1cccc(-c2ccc(N3CCOCC3)nn2)c1)Nc1cc(F)ccc1F | ? | -13 | -2% | ? | .
O=Nc1c(-c2c(O)[nH]c3cc(Br)ccc23)[nH]c2ccccc12 | -5% | . | -4% | 25µM*! | 3.7µM*
O=C(NCc1ccc2c(c1)OCO2)c1ccc2nnc(-c3cc(F)ccc3F)n2c1 | -21% | 5 | ? | 10% | .
COc1cc(O)c2c(c1)/C=C/C[C@H](O)[C@H](O)C(=O)/C=C\C[C@H](C)OC2=O | . | -30* | i | 24µM* | ?
N#Cc1ccc2ncnc(NCCc3ccccc3)c2c1 | . | -45* | -21% | -4% | 10µM*
CCC(=O)N1CCc2c(sc3ncnc(Nc4ccccc4)c23)C1 | 4% | -10 | i | -7% | .
COc1cccc(-c2ccc(CN3CCCC(c4nc5ccc(C)cc5c(=O)[nH]4)C3)cc2)c1 (configuration not stated) | ? | -1 | i | -21% | .
Cc1ccc(-n2nc(CO)c(C(=O)NCCCc3ccccc3)n2)cc1 | -15% | 17 | . | 11% | .
c1cc(NC2CCNCC2)nc(-c2cnc3ccccn23)c1 | . | -20 | 3% | ? | .
CCc1cccc(NC(=O)c2cc(-c3ccc[nH]3)n[nH]2)c1 | 32% | -30* | i | 4% | 9.2µM*
Cn1ncc2c(C(=O)N3CCC(c4ccccc4)CC3)cc(-c3ccccc3C(F)(F)F)nc21 | . | 8 | . | . | .
CCc1ccc(NC(=O)c2ccc(-c3ccccc3)s2)cc1 | 11% | 10 | . | 8% | .
CCCOc1ccc(C(=O)N(Cc2ccc(N(C)C)cc2)CC2CCCO2)cc1 (configuration not stated) | 15% | -10 | . | -9% | .
CC(C)(C)c1ccc(Cn2c(Cc3ccccc3)nc3ccccc32)cc1 | ? | -16 | . | -12% | .
CC1(CNc2ccccc2)COc2ccc(C(=O)NCCc3cnc[nH]3)cc2N1 (configuration not stated) | -10%[87.6 µM] | -40* | i | -2%[87.6 µM] | ?
Cc1cccc(NC(=O)CSc2cn(CC(=O)N3CCCCCC3)c3ccccc23)c1 | ? | -41* | . | -21% | -4%
CCCS(=O)(=O)Nc1ccc(F)c(C(=O)c2c[nH]c3ncc(Cl)cc23)c1F | 12µM* | -31* | -3% | ? | ?
Cc1cccc(Nc2nc(N[C@@H]3CCCC[C@H]3N)ncc2C(N)=O)c1 | -17% | . | ? | -5% | .
